Values joined by “and” are separate entries in the source; they are usually repeats but may differ in a detail not shown here. Identical values can stand only once. Compounds without any hit were thinned out: in the full panel of roughly 83,000, 20% have a hit.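 Results are percent growth after 48 hours of single-concentration exposure. 100 means growth as in untreated cells, lower positive values show inhibition; negative values down to -100 show cell death.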 Values without a mark were called inactive. Active and inactive are the calls of the source. The calls were made as follows: active = growth percent below 10; inactive = the rest.

Our source for the growth values is PubChem BioAssay (NCI).

In the first experiment the test system is HOP-92 NSCLC. Nature of the experiment: NCI-60 one-dose screen, 48 h (100 = growth as untreated, 0 = no growth, -100 = all killed). Conditions: 10 µM unless noted.
Consider `O=C(NN1C(=O)/C(=C/C=C/c2ccc([N+](=O)[O-])o2)SC1=S)c1ccc([N+](=O)[O-])cc1`, for which the growth is -84.2% (active).

For `O=C(Nc1ccc(-c2ccc3c(c2)NC(=O)/C3=C\c2ccc[nH]2)cc1)Nc1ccc(Cl)c(Cl)c1`, the growth was 88.5%.

`O=C1Nc2ccc(F)cc2/C1=C/C(=O)c1cc2ccccc2oc1=O`: the growth was 94.7%.

In the case of `Cc1cnc2ccc(Oc3ccccc3-c3ccccc3)nn12`, the growth is 122%.

The test system of the next experiment is NCI-H522 lung. The experiment is described as above. Conditions: 10 µM unless noted.
On to `CCCn1c(NC(=O)c2cccc(C(N)=O)c2)nc2ccc(CN3CCCCC3)cc21`, for which the growth was 94.1%.

Turning to `Fc1ccc(Nc2nnc(-c3c[nH]c4ccccc34)o2)cc1`, the growth was 48.7%.

Turning to `CC1=C(C(=O)OC(C)C)C(c2ccc(O)cc2)NC(=O)N1` (configuration not stated), the growth was 81.3%.

Consider `COc1ccc(NC(=O)Cn2c(/C=C/c3ccc([N+](=O)[O-])cc3)nc3ccccc3c2=O)cc1`, for which the growth is 73%.

In the case of `O=C(c1ccc(O)cc1)C1[C@H](c2ccc(Cl)cc2)[C@@H](c2ccccc2)NC12C(=O)Nc1ccccc12` (some centres not stated), the growth is -8.98% (active).

Turning to `O=c1ccc(Cn2c(C(F)(F)F)cc3c(Cl)ncnc32)c[nH]1`, the growth was -77.1% (active).

In the case of `O=C(CSc1nc2c(c(=O)[nH]1)CCCC2)Nc1ccccc1C(=O)O`, the growth is 83.8%.

For the compound `COc1ccc2[nH]c(O)c(N=Nc3nc(-c4ccc(C#N)cc4)cs3)c2c1`, the growth was 65.4%.

Turning to `COc1ccc(-c2nc3ccc(-c4nnc(SCC(=O)Nc5ccc(/C(C)=N\O)cc5)o4)cc3[nH]2)cc1`, the growth is 40.1%.

For `Cc1ccc(C2CC(c3ccc(NC(=O)Nc4ccccc4)cc3)=NN2c2ccc(S(C)(=O)=O)cc2)cc1` (configuration not stated), the growth was -23.7% (active).

Turning to `CN1CCN(C(=O)Oc2cc3c(c4ccccc24)[C@H](CCl)CN3C(=O)c2cc3cc(OCCCN4CCC4)ccc3[nH]2)[C@H]2CSSC[C@H]21`, the growth was -54.8% (active).

Regarding `Cc1ccc(N=Nc2c(N)nn3c(-c4cc5ccccc5oc4=O)ccnc23)cc1`, the growth is 64.9%.

For `C[C@@H]1[C@H]2C[C@@H](C[C@H]1NCc1nc3ccccc3n1C1CCCCCC1)C2(C)C`, the growth was 22.9%.

Turning to `Cc1ccc(C(=O)Nc2cc(-n3ccnc3)cc(C(F)(F)F)c2)cc1-n1cc(-c2cnc3cccnn23)nn1`, the growth is 102%.

For `CCC(=O)c1c2c(c3ccc4c5ccccc5ccc4n13)C(=O)c1ccccc1C2=O`, the growth was 86.8%.

As for `N#Cc1c(NC(=O)N2CCOCC2)n(-c2ccc(OC(F)(F)F)cc2)c2cc(F)ccc12`, the growth was 78.8%.

As for `CC(=O)Nc1cccc(-n2c(COc3ccc(Br)cc3)nc3ccccc32)c1`, the growth is 97.1% and 108%.

With `COc1ccc(-c2cc(C(=O)OCc3ccc(Br)cc3)nn2-c2ccc(S(C)(=O)=O)cc2)cc1OC`, the growth was 52.8%.

For the compound `Cc1nc(N)ncc1-c1ccc2ncnc(N3CCc4cc(F)c(Cl)cc43)c2c1`, the growth is 68.2%.

As to `COc1ccc(C(=O)NNC(=O)CSc2nc3sc4c(c3c(=O)n2-c2ccc(Cl)cc2)CCCC4)cc1`, the growth is 59%.

With `Cn1cc(-c2cc3nc(-c4cn(C)c5ncccc45)cc(N)n3n2)c2cc(F)ccc21`, the growth is 22.7%.

On to `COc1ccc2[nH]c(=O)c(CSc3ccccc3Nc3nccc(-c4ccc(C(F)(F)F)cc4)n3)cc2c1`, for which the growth was 0.553% (active).

For the compound `N#CC1=C(c2cccs2)Nc2c(c(-c3ccccc3)nn2-c2ccccc2)C12C(=O)Nc1ccc(Br)cc12` (configuration not stated), the growth is -12.4% (active).

For the compound `CCN1CCN(Cc2ccc(C(=O)Nc3cccc(Nc4ccc5c(OC)cccc5n4)c3)cc2C(F)(F)F)CC1`, the growth is -83.3% (active).

For `O=C(Nc1ccc(S(=O)(=O)N2CCCCC2)cc1)C(Cl)Cl`, the growth was 98.4%.

Turning to `O=[N+]([O-])c1cccc(-c2nnc3c(/C=C/c4ccc(F)cc4)nc4ccccc4n23)c1`, the growth was 81%.

For the compound `COc1ccc(/C=C/C(=O)c2ccc(OC)c(S(N)(=O)=O)c2)c(C(F)(F)F)c1`, the growth was 9.43% (active).

Consider `COc1ccc2[nH]cc(-c3cc4nc(-c5cn(C)c6ncc(Br)cc56)cc(N)n4n3)c2c1`, for which the growth is -64.9% (active).

For the compound `N#CC1=C(c2cccs2)Nc2c(c(-c3ccccc3)nn2-c2ccccc2)C12C(=O)Nc1ccc(Cl)cc12` (configuration not stated), the growth was 3.38% (active).

`Oc1ccc(F)c(Nc2nc(SCCN3CCOCC3)nc3c2cnn3CC(Cl)c2ccc(Br)cc2)c1` (configuration not stated): the growth was 29.2%.

For the compound `O=C(NNC(=S)NCCc1ccccc1)c1ccc(OCc2nc3ccc(Cl)cc3[nH]2)cc1`, the growth was 78.7%.

With `COc1c(B(O)O)cc(F)cc1-c1nc2c(F)cc3[nH]ncc3c2c2c1CCCC2`, the growth is 5.36% (active).

For the compound `C[C@H]1[C@@H](CC(=O)N[C@@H](Cc2coc3ccccc23)B(O)O)O[C@@H]2OC3(C)CC[C@H]4[C@H](C)CC[C@@H]1[C@@]24O3`, the growth was -50% (active).

Take `C#CCN(C)CCCOc1ccc(N(C)C(=O)c2cc(C(C)C)c(O)cc2O)cc1Cl`: the growth was 12.6%.

Consider `O=C(NN1C(=O)/C(=C/C=C/c2ccc([N+](=O)[O-])o2)SC1=S)c1ccc([N+](=O)[O-])cc1`, for which the growth was -88.7% (active).

`O=C(Nc1ccc(-c2ccc3c(c2)NC(=O)/C3=C\c2ccc[nH]2)cc1)Nc1ccc(Cl)c(Cl)c1`: the growth was 63%.

In the case of `O=C1Nc2ccc(F)cc2/C1=C/C(=O)c1cc2ccccc2oc1=O`, the growth was -7.22% (active).

Regarding `Cc1cnc2ccc(Oc3ccccc3-c3ccccc3)nn12`, the growth was 108%.
